Values joined by “and” are separate entries in the source; they are usually repeats but may differ in a detail not shown here. Equal values may be shown once. Records with an inconclusive call do not appear. Where a structure was tested more than once in an assay, its records may differ in their call. Active and inactive are the calls of the source. Unless noted, calls follow the shape of the dose curve; as a rule, active = well fitted curve in the direction sought with a large enough effect in the repeat runs; inconclusive = weak or mixed curves; inactive = no such curve, though single readings can be large; an effect the other way counts as inactive or inconclusive.

The values that follow come from PubChem BioAssay (Tox21).

A short description of test [1]: qHTS assay to identify small molecule agonists of the constitutive androstane receptor (CAR) signaling pathway - cell viability counter screen (AID 1224836). Also: nearly all actives have a fitted effect of over 45% in size. Also: potency is read from the fitted curve at half-maximal effect. An outline of the steps: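 HepG2 cells stably carrying hCAR and a CYP2B6-2.2kb reporter; 15-concentration compounds plus PK11195 (final 0.75 uM), 23 hr at 37 C/5% CO2. Viability read by CellTiter-Fluor fluorescence.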
(Quantitative high-throughput screening tests each substance at several concentrations.)

The nature of test [2]: qHTS assay to identify small molecule antagonists of the constitutive androstane receptor (CAR) signaling pathway - cell viability counter screen (AID 1224837). Also: nearly all actives have a fitted effect of over 45% in size. Also: potency is read from the fitted curve at half-maximal effect. An outline of the steps:
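Read-out: CellTiter-Fluor fluorescence after 23 hr at 37 C/5% CO2. Cells: HepG2 double-stable for hCAR and CYP2B6-2.2kb. Compounds tested at 15 concentrations in the presence of CITCO, final concentration 50 nM.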

The target of test [3] is Nuclear receptor subfamily 1 group I member 3 (Homo sapiens) (UniProt Q14994). In words: qHTS assay to identify small molecule antagonists of the constitutive androstane receptor (CAR) signaling pathway (AID 1224838).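 Also: HepG2 cells stably expressing hCAR with CYP2B6 luciferase reporter stimulated by CITCO; nearly all actives have a fitted effect of over 40% in size.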 Also: potency is read from the fitted curve at half-maximal effect. An outline of the steps: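 Read-out: ONE-Glo luciferase luminescence after 30 min at room temperature. HepG2-CYP2B6-hCAR double-stable cells, compounds in 15-point titration plus 50 nM CITCO final, 24 h at 37 C/5% CO2.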
Nuclear receptor subfamily 1 group I member 3 (Homo sapiens), sequence (Q14994 whole entry, looked up): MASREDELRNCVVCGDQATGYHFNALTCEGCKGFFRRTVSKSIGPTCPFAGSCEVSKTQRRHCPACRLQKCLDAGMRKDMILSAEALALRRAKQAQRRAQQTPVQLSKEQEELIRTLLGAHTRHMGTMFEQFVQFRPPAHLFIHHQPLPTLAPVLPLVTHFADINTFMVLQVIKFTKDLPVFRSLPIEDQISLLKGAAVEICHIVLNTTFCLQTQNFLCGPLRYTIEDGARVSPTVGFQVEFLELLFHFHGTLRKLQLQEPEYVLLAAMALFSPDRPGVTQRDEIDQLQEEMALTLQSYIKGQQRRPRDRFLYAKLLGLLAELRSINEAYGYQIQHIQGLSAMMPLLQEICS

For test [4] the target is unchanged. Description: qHTS assay to identify small molecule agonists of the constitutive androstane receptor (CAR) signaling pathway (AID 1224839). Also: nearly all actives have a fitted effect of over 15% in size. Also: potency is read from the fitted curve at half-maximal effect. As to activation: % is scaled to controls: 0 for no effect and ±100 for the full control effect. An outline of the steps: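 HepG2 cells stably co-transfected with hCAR and a CYP2B6-2.2kb luciferase reporter; compounds at 15 concentrations with 0.75 uM PK11195 present. After 24 hr at 37 C, luciferase read by ONE-Glo luminescence.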

Test [5] concerns the target Thyrotropin receptor (Homo sapiens) (UniProt P16473). In words: qHTS assay to identify small molecule agonists of the thyroid stimulating hormone receptor (TSHR) signaling pathway (AID 1224843; calls by dose curve; also: % is scaled to controls: 0 for no effect and ±100 for the full control effect; nearly all actives have a fitted effect of over 45% in size). The essentials: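 A cell-based cAMP HTRF format was run in TSHR-transfected HEK293 cells, 800 per well. Treatment: 30 min, room temperature. Detection: 1 h with labelled cAMP and anti-cAMP cryptate. Concentration-response over 15 points, three replicates.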

Test [6] can be described thus: qHTS assay to identify small molecule agonists of the hypoxia (HIF-1) signaling pathway - cell viability counter screen (AID 1224844; calls by dose curve; also: % is scaled to controls: 0 for no effect and ±100 for the full control effect; nearly all actives have a fitted effect of over 50% in size). The essentials:
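CellTiter-Glo luminescence read-out, 30 min RT, taken in the same wells as the beta-lactamase HRE reporter assay; HRE-bla ME-180 cells, 0.5% dialyzed FBS, 17 hr compound treatment at 37C, 5% CO2.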

Test [7] is described as follows: qHTS assay to identify small molecule agonists of H2AX (AID 1224845; active = well fitted activation curve with a large enough effect in the signal ratio in the repeat runs, not every such curve was filed as active; the % refers to the signal ratio; also: % is scaled to controls: 0 for no effect and ±100 for the full control effect). The essentials:
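Phospho-H2AX Ser139 measured by HTRF (ex 320 nm; em 665 and 620 nm) after 24 hr antibody incubation. Compounds, 15 concentrations, 0.76% DMSO, were applied to CHO-K1 cells for 3hr at 37C before lysis.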

Test [8] is described as follows: qHTS assay to identify small molecule agonists of H2AX - cell viability counter screen (AID 1224847; calls by dose curve; also: nearly all actives have a fitted effect of over 30% in size; also: potency is read from the fitted curve at half-maximal effect). An outline of the steps:
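CHO-K1 cells plated overnight at 37C, then exposed 3 h at 37C to compounds at 15 concentrations (0.76% DMSO final). Viability by CellTiter-Glo luminescence after 30 min at room temperature.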

Test [9] in a line: qHTS RealTime-Glo MT Cell Viability Assay in HepG2 cells - 24 hour (AID 1224867). Also: nearly all actives have a fitted effect of over 50% in size. Also: potency is read from the fitted curve at half-maximal effect. The essentials:
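Real-time, nonlytic viability: 600 HepG2 cells/well mixed with NanoLuc enzyme plus prosubstrate; 5 h settle, compound (DMSO) added by pintool; luminescence monitored over 40 h at 37 C.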

Test [10] can be described thus: A CellTox Green Cytotoxicity Assay to monitor cytotoxicity in HEK293 cells - 0 hour (AID 1224869). Also: % is scaled to controls: 0 for no effect and ±100 for the full control effect; nearly all actives have a fitted effect of over 50% in size. The essentials: (§1)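 Read-out: fluorescence of a cell-impermeant cyanine dye staining DNA of dead cells, proportional to cytotoxicity. HEK293, 600 cells/well with reagent, compound (23 nL DMSO) added after 5 h; reads at 0, 8, 16, 24, 32, 40 h.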
Test [11] can be described thus: qHTS RealTime-Glo MT Cell Viability Assay in HepG2 cells - 40 hour (AID 1224870). Also: nearly all actives have a fitted effect of over 50% in size. Also: potency is read from the fitted curve at half-maximal effect. An outline of the steps: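 Real-time viability: cells seeded at 600 per well together with NanoLuc and cell-permeant prosubstrate, compounds added after 5 h incubation. Luminescence tracked at 0, 8, 16, 24, 32 and 40 h of exposure.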
The nature of test [12]: qHTS assay to identify small molecule antagonists of the estrogen related receptor signaling pathway with the pleiotropic PPARgamma coactivator (PGC) from Tox21 10K library - cell viability counter screen (AID 1224840; active = well fitted cell-killing curve with a large enough effect in the repeat runs, not every such curve was filed as active; also: nearly all actives have a fitted effect of over 40% in size; also: potency is read from the fitted curve at half-maximal effect). An outline of the steps:
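Fluorescence read-out of CellTiter-Fluor viability reagent, added after cells had been exposed to compound in DMSO for 17.5 h at 37 C; 30 min development at 37 C/5% CO2. Cells: PGC/ERR line, 2,000/well.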

The nature of test [13]: qHTS assay to identify small molecule agonists of the hypoxia (HIF-1) signaling pathway (AID 1224846; active = well fitted activation curve with a large enough effect in the signal ratio in the repeat runs, not every such curve was filed as active; the % refers to the signal ratio; also: potency is read from the fitted curve at half-maximal effect; as to activation: % is scaled to controls: 0 for no effect and ±100 for the full control effect). An outline of the steps: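 Beta-lactamase FRET read-out (CCF4-AM substrate) from ME-180 cells carrying an HRE-driven bla reporter, after 17 hrs compound exposure at 37C/5% CO2. Cells were seeded at 2,000 per well in 0.5% dialyzed FBS medium and preincubated 5 hrs.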
The nature of test [14]: qHTS RealTime-Glo MT Cell Viability Assay in HEK293 cells - 32 hour (AID 1224868). Also: nearly all actives have a fitted effect of over 50% in size. Also: potency is read from the fitted curve at half-maximal effect. An outline of the steps:
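Cells + reagent dispensed (600 cells/well, HEK293) → 5 h at 37 C/5% CO2 → 23 nL compound in DMSO pinned → 40 h at 37 C → luminescence read at 0, 8, 16, 24, 32, 40 h.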

A short description of test [15]: A CellTox Green Cytotoxicity Assay to monitor cytotoxicity in HEK293 cells - 40 hour (AID 1224871). Also: nearly all actives have a fitted effect of over 45% in size. Also: potency is read from the fitted curve at half-maximal effect. The essentials:
as §1

Test [16] has as its target Luciferin 4-monooxygenase (Photinus pyralis) (UniProt P08659). Description: qHTS assay to identify small molecule inhibitors of firefly luciferase (AID 1224835). Also: nearly all actives have a fitted effect of over 25% in size. Also: potency is read from the fitted curve at half-maximal effect. The essentials:
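Inhibition of purified Photinus luciferase is measured by luminescence. Substrate levels (D-luciferin, ATP) sit at their KM values. Each compound is tested in a concentration series.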

The nature of test [17]: qHTS assay to identify small molecule antagonists of the estrogen related receptor signaling pathway with the pleiotropic PPARgamma coactivator (PGC) from Tox21 10K library (AID 1224841; call rule not given here). An outline of the steps:
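Luminescence read-out (One-Glo luciferase reagent, 30 min at room temperature) from PGC/ERR cells exposed to DMSO-dissolved test compounds for 18 h at 37 C; cells, 2,000 per well, had been preincubated 6 h before compound transfer.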

A short description of test [18]: qHTS assay to identify small molecule agonists of the estrogen related receptor signaling pathway with the pleiotropic PPARgamma coactivator (PGC) from Tox21 10K library (AID 1224842). Also: % is scaled to controls: 0 for no effect and ±100 for the full control effect; nearly all actives have a fitted effect of over 15% in size. The essentials: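 Luminescence from One-Glo (30 min, room temperature) measured after PGC/ERR cells had 18 h at 37 C with pinned compound (23 nL in DMSO). Cells had been seeded at 2,000 per well and pre-incubated 6 h.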

Test [19] can be described thus: qHTS assay to identify small molecule agonists of the estrogen related receptor (ERR) signaling pathway from Tox21 library (AID 1224849; calls by dose curve; also: % is scaled to controls: 0 for no effect and ±100 for the full control effect; nearly all actives have a fitted effect of over 15% in size). To be noted: ERR reporter cell line, ONE-Glo luciferase, 18 h. An outline of the steps:
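Luminescence readout (ONE-Glo, 30 min RT) after 18 h compound exposure at 37 C of NTP-supplied ERR reporter cells; cells were plated 6 h before compound addition by pin tool.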

Test [20] can be described thus: qHTS assay to identify small molecule antagonists of the estrogen related receptor (ERR) signaling pathway from Tox21 library (AID 1224848). An outline of the steps: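 ERR cell line, 2,000 cells/well. 6 h settle, then compound (DMSO) added; 18 h at 37 C; ONE-Glo luminescence after 30 min RT.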

Luciferin 4-monooxygenase (Photinus pyralis), sequence (P08659 whole entry, looked up): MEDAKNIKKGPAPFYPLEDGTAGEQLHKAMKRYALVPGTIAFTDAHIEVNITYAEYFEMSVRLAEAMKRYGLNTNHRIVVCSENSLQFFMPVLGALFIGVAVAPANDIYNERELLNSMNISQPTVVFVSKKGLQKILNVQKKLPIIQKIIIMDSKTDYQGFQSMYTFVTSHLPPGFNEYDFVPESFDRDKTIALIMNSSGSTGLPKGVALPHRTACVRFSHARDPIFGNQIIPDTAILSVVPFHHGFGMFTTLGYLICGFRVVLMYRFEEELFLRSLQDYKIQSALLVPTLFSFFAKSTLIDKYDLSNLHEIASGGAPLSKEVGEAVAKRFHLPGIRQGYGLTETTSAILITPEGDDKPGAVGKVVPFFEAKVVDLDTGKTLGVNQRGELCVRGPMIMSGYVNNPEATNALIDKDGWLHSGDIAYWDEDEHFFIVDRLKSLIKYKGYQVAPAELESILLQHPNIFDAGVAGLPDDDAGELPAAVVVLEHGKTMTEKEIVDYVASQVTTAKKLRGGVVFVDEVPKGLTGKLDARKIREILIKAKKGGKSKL
Thyrotropin receptor (Homo sapiens), sequence (P16473 whole entry, looked up): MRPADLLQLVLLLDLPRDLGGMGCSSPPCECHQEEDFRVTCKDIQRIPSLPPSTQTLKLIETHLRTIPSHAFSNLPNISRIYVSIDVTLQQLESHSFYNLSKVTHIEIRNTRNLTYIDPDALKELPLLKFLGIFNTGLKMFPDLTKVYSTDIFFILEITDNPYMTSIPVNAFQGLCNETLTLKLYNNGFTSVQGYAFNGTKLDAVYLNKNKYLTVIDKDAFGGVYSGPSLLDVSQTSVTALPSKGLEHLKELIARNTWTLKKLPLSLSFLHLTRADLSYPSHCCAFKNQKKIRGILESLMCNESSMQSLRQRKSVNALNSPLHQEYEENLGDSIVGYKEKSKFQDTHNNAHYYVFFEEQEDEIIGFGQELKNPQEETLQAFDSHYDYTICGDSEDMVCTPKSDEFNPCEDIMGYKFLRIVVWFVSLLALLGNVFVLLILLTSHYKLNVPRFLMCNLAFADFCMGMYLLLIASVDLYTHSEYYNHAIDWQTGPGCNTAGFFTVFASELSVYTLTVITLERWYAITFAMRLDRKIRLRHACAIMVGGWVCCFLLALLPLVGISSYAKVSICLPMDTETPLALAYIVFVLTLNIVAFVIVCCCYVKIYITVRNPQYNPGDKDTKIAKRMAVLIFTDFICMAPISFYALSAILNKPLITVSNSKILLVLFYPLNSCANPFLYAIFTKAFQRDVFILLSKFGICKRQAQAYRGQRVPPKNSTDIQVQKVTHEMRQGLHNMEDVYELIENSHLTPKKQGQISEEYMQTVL

As to `Oc1cc(Cl)cc(Cl)c1Cl`, the Potency result in test [1], in [2], in test [3], in test [4], in test [5] and in test [6] was “inactive” throughout. Besides, the Potency result in test [7], in test [9], in [10] and in test [11] was “inactive” throughout. Further, in test [8], the Potency is 51.7 µM (active).

In the case of `C=Cc1cccc(C)c1`, the Potency entry in test [1], in test [2], in test [3], in test [4], in test [12] and in test [5] was “inactive” each time. Further, the Potency entry in test [6], in test [7], in [13], in test [8], in test [9] and in test [14] was “inactive” each time. Besides, the Potency result in test [11] and in test [15] was “inactive” each time.

For the compound `O=S(=O)(O)c1ccccc1/C=C/c1ccc(-c2ccc(/C=C/c3ccccc3S(=O)(=O)O)cc2)cc1`, the Potency is 57.2 µM (active) in test [16] and 39.4 µM (active) in test [13]. The Potency result in test [4], in [12], in test [17], in test [18], in test [5] and in test [6] was “inactive” in each case. Besides, the Potency entry in [8], in test [9], in [14], in [10] and in test [11] was “inactive” each time. For the same compound, the activity change, positive = activation in test [19] (at 92.4 µM (top of the series)) was 4.34% (inactive).

For the compound `CCn1c2ccccc2c2cc([N+](=O)[O-])ccc21`, the Potency result in test [16], in [12], in [6], in test [9], in [10] and in test [11] was “inactive” each time. The Potency entry in test [15] is “inactive”.

`COc1ccc2cc1Oc1ccc(cc1)C[C@H]1c3c(cc4c(c3Oc3cc5c(cc3OC)CCN(C)[C@@H]5C2)OCO4)CCN1C`: the Potency was 26.6 µM (active) in test [1]; 23.7 µM (active) in test [2]; 23.7 µM (active) in [3]; 21.1 µM (active) in test [12]; 29.8 µM (active) in test [20]; 23.9 µM (active) in test [9]. The results for the Potency in test [14] and in test [11] were 5.35 µM (active) and 23.9 µM (active), respectively. Besides, the Potency entry in test [4], in [18], in test [5], in test [6] and in [10] was “inactive” throughout. Further, in test [19] (at 42.5 µM (top of the series)), the activity change, positive = activation was -56.4% (inactive).

For `O=c1[nH]c2ccccc2n1CCCN1CCN(C(c2ccccc2)c2ccccc2)CC1`, the Potency entry in test [16], in test [4], in test [5] and in test [10] was “inactive” in each case. Further, the Potency in test [12] was 23.7 µM (active); in test [9], 23.9 µM (active); in test [14], 12 µM (active); in test [11], 23.9 µM (active).

As for `[Cl][Pt-2]([Cl])([Cl])[Cl]`, the Potency result in test [1], in test [2], in test [3], in test [12], in test [18] and in test [6] was “inactive” throughout. The Potency entry in test [13], in test [8], in [9], in [10], in test [11] and in [15] was “inactive” each time. Also, in [19] (at 92.4 µM (top of the series)), the activity change, positive = activation is -8.8% (inactive).

Take `Oc1ccccc1O`: the Potency entry in test [1], in [2], in test [3], in test [5], in test [8] and in test [9] was “inactive” throughout. Besides, the Potency result in test [10] and in test [11] was “inactive” throughout. For the same compound, the Potency in test [14] was 39.4 µM (active) and 21.9 µM (active).

As to `CCCCCCCCCCCCCCCC[N+](C)(C)CC`, the Potency entry in [16], in test [18], in test [5], in test [6] and in [7] was “inactive” in each case. In addition, the Potency in test [12] is 30.7 µM (active) and inactive; in [8] it was 101 µM (active) and 49.2 µM (active); in test [9], 24.6 µM (active) and 23.9 µM (active); in test [14], 4.91 µM (active) and 4.77 µM (active); in test [11], 19.6 µM (active) and 19 µM (active). For the same compound, the activity change, positive = activation in test [19] (at 42.5 µM (top of the series)) is -55.4% (inactive); in test [19] (at 92.4 µM (top of the series)), -72.7% (inactive).

Consider `CC[C@H](C)COC(=O)/C=C/c1ccc(N=Cc2ccc(OC)cc2)cc1`, for which the Potency result in test [1], in test [2], in [3], in [12], in [5] and in test [6] was “inactive” in each case. Further, the Potency result in [7], in test [9], in test [10] and in [11] was “inactive” throughout. For the same compound, the Potency in test [4] is 24.3 µM (active); in test [14], 21.8 µM (active); in test [15], 48.9 µM (active).

For `Nc1ccc(Oc2ccc(Cl)cc2)cc1`, the Potency result in test [1], in test [3], in [12], in test [17], in [18] and in [5] was “inactive” in each case. Moreover, the Potency entry in test [6], in test [9], in test [10], in test [11] and in [15] was “inactive” each time. Moreover, the activity change, positive = activation in [19] (at 92.4 µM (top of the series)) was -19.3% (inactive). Moreover, the Potency in [14] was 21.4 µM (active).
